Experimental data from PubChem BioAssay AID1722 (National Center for Advancing Translational Sciences (NCATS), 2009).
Out of some 290,000 compounds screened, fewer than 10 were called active. Calls follow the shape of the full dose curve. Not all results are given here.

Each compound was assayed against Pyruvate kinase (Leishmania mexicana) (UniProt Q27686) (assay: qHTS Assay for Activators of Leishmania Mexicana Pyruvate Kinase (LmPK)). Settings: purified LmPK, Kinase-Glo ATP luminescence, 1 h; series mostly up to 57.5 µM.
Sequence of Pyruvate kinase (Leishmania mexicana) (Q27686 whole entry, looked up): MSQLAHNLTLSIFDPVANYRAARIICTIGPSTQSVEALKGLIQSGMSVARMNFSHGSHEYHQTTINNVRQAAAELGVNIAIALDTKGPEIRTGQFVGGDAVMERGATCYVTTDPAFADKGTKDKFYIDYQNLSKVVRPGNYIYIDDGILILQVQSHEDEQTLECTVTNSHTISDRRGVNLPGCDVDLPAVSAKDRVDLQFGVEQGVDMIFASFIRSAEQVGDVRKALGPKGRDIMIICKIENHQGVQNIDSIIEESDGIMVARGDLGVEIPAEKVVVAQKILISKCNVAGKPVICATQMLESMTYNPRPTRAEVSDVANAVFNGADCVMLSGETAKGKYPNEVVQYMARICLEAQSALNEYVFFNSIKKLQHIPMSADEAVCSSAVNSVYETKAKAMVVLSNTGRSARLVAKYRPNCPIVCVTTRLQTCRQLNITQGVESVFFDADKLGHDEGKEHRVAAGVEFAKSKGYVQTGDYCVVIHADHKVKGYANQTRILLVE
Source text: NIH Chemical Genomics Center [NCGC] Malcolm Walkinshaw, Hugh Morgan, Linda Gilmore University of Edinburgh, UK MLPCN Grant: 1 R03 MH085697-01 NCGC Assay Overview: Pyruvate kinase (L. Mexicana) (LmPK) enzyme was supplied as a highly purified (>95% pure) sulphate-free preparation from University of Edinburgh, UK and assayed for its ability to generate ATP from ADP using phosphoenolpyruvate (PEP) as a substrate. ATP generation was detected in a coupled reaction by luciferase-mediated luminescence, an ATP-dependent process. Pyruvate kinase substrates, PEP and ADP, were present in the assay at Km and approximately 10-fold below Km respectively. The enzyme was assayed at an intermediate level of activity to screen for both inhibitors and activators.
NCGC Assay Protocol Summary: Three uL of enzyme mix (kept on ice) in assay buffer (50 mM Imidazole pH7.2, 50 mM KCl, 7 mM MgCl2, 0.01% Tween 20, 0.05% BSA) containing PEP (0.5 mM final concentration) and LmPK (0.1 nM final concentration) was dispensed into white solid bottom 1,536 well microtiter plates. 23 nL of compound were delivered by a pin tool and 1 uL of ADP mix in assay buffer (r.t; 0.1 mM final ADP concentration) was added. Plates were incubated at room temperature for 1 hour. Two uL of detection mix (Kinase-Glo, Promega; at 4 degree Celsius protected from light) was added and luminescence read by a ViewLux (Perkin Elmer) at 1 second exposure/plate. Data were normalized to the uninhibited and AC100 inhibition (no enzyme). To monitor activation, the first column contained a five-fold concentration of LmPK (0.5 nM).

Compound	outcome
COc1ccc(C(=O)NC(=S)N2CCCCC2c2cccnc2)cc1OC (stereo not given)	inactive
CN(C)N=Nc1ccc2nc[nH]c2c1	inactive
CC(=O)Nc1ccc(/C=C/C(=O)c2ccccc2)cc1	inactive
COc1ccccc1OCc1nc2ccccc2s1	inactive
Oc1ccccc1/C=N/n1c(-c2cccs2)n[nH]c1=S	inactive
O=C(Oc1ccc(-c2nc(-c3ccccn3)no2)cc1)c1ccccc1	inactive
O=c1[nH]c2ccccc2n2c(-c3ccccc3)nnc12	inactive
O=[N+]([O-])c1ccc2oc(-c3cccc(O)c3)nc2c1	inactive
S=c1[nH]nc2c3c4c(sc3ncn12)CCCC4	inactive
CCOC(=O)c1sc(NC(=O)c2ccncc2)nc1C	inactive
Cn1c(-c2ccco2)nc2cc3ccccc3cc21	inactive
O=c1[nH]c(CCl)nc2cc(-c3ccc(Cl)cc3)sc12	inactive
O=C(Nc1ccc(C(=O)O)c(O)c1)c1ccccc1	inactive
CC(=O)N(C1=C(Cl)C(=O)c2ccccc2C1=O)c1ccc(C(=O)O)cc1	inactive
O=c1c2c(nc3n1CCCCC3)sc1c(O)cccc12	inactive
Cc1cc(NC(=O)Nc2ccccc2[N+](=O)[O-])no1	inactive
COc1ccc(-c2cn3ccsc3n2)cc1	inactive
CCC(=O)Nc1ccc(C(=O)Nc2cccc(OC)c2)cc1	inactive
O=c1oc2ccccc2cc1-c1cn(-c2ccccc2)c(=S)[nH]1	inactive
S=c1[nH]cc(-c2ccc(Cl)cc2)n1-c1ccccc1	inactive
Cc1ccnc(NC(=O)c2ccoc2C)c1	inactive
CCCCSc1nnc2c(n1)OC=Nc1ccccc1-2	inactive
O=C(Nc1nnc(C2CC2)s1)c1ccccn1	inactive
COc1ccccc1N=Cc1c(O)c2ccccc2oc1=O	inactive

Compound	outcome
Cc1nonc1C(=O)N/N=C/c1ccc(O)cc1	inactive
CC(C)Oc1ccc(CCc2n[nH]c(=S)n2Cc2ccccc2)cc1	inactive
CCc1n[nH]c(=S)n1/N=C/c1c[nH]c2ccc(Br)cc12	inactive
COc1cc(OC)c(C(=O)Nc2ccc(N(C)C)cc2)cc1OC	inactive
CC(C)c1ccc(Nc2ncccc2C#N)cc1	inactive
O=C(Nc1cccc2ccccc12)c1onc2c1CCCC2	inactive
CN(C)c1nc(=Nc2cccc(Cl)c2)ss1	inactive
Oc1ccc(N=Nc2nccs2)c(O)c1	inactive
CCc1nnc(NS(=O)(=O)c2ccc(N=Cc3c(C)[nH]n(-c4ccc(C)cc4)c3=O)cc2)s1	inactive
Cc1ccc(NC(=O)c2sccc2C)cc1[N+](=O)[O-]	inactive
Cc1cc(C(=O)COC(=O)C2CC2)c(C)n1-c1ccc(F)cc1	inactive
CCCCCC(=O)NC(=S)NNC(=O)c1ccc([N+](=O)[O-])cc1	inactive
COC(=O)c1ccc(NCC(=O)c2ccccc2)cc1	inactive
N/C(=N\OC(=O)c1ccc([N+](=O)[O-])cc1)c1ccccn1	inactive
CCOc1ccc(NC(=O)Nc2cc(C)ccc2OC)cc1	inactive
COc1ccccc1C(=O)Nc1ccc(NC(=O)c2ccco2)c(C)c1	inactive
O=c1oc2cc(O)ccc2cc1-c1ccc(F)cc1	inactive
CC(OC(=O)c1ccc2ccccc2n1)C(=O)c1ccccc1 (stereo not given)	inactive
Nc1[nH][nH]c(=O)c1N=Nc1ccc2c(c1)OCO2	inactive
Cc1ccc(OCc2n[nH]c(=S)n2-c2ccccc2)cc1	inactive
O=C(/C=C/c1ccc(N2CCOCC2)cc1)c1ccccc1	inactive
O=C1Nc2ccc(Br)cc2/C1=N/N=C/C1=C(N2CCOCC2)C(=C\c2ccccc2)/CC1	inactive
COc1ccc(C(=O)C[n+]2ccc(N)c(C)c2C)cc1	inactive
S=c1[nH]nc(COc2ccccc2)n1-c1ccccc1	inactive

Compound	outcome
COc1ccc(C(CC(=O)c2ccccc2)S(=O)(=O)c2ccccc2)cc1 (stereo not given)	inactive
S=c1[nH]nc(CSCc2ccc(Cl)cc2Cl)n1-c1ccccc1	inactive
C(=N\Nc1ccc2ccccc2n1)/c1ccc2c(c1)OCO2	inactive
Cc1ccc(-n2c(-c3ccc(Cl)cc3)n[nH]c2=S)cc1	inactive
O=c1c(-c2ccccc2)coc2cc(O)ccc12	inactive
CN(C)c1ccc(Nc2c3c4c(cccc4n(C)c2=O)C(=O)c2ccccc2-3)cc1	inactive
COc1ccc(-c2cn(-c3ccc(OC)cc3)c(=S)[nH]2)cc1	inactive
O=C(CSC(=S)N1CCOCC1)c1ccccc1	inactive
CSc1ccc(/C=N/NC(=O)c2cccc(Cl)c2)cc1	inactive
COc1ccc(-c2nc(-c3ccccc3)no2)c(OC)c1	inactive
Cc1cccc(NC(=O)/C=C/c2ccc3c(c2)OCO3)n1	inactive
O=C(Nc1ccc(Cl)cn1)c1ccc2c(c1)OCCO2	inactive
Cc1c(Cl)cccc1NC(=O)Nc1ccc(C(=O)N2CCCC2)cc1	inactive
Cc1cccc(/C(N)=N/OC(=O)c2ccccc2Cl)c1	inactive
CN=C1C=C/C(=N/N=c2\ccn(O)cc2C)C=C1C	inactive
COc1cccc(/C=C/c2ccc3ccccc3n2)c1OC(C)=O	inactive
Cc1n[nH]c(=O)nc1N/N=C/c1cccs1	inactive
COc1ccc(-n2c(-c3ccc(OC)c(OC)c3)n[nH]c2=S)cc1	inactive
c1csc(-c2nc(-c3ccncc3)no2)c1	inactive
Cc1ccn2cc(-c3nonc3C)cc2c1	inactive
COc1cc(SC)ccc1C(=O)Nc1nc(C)cs1	inactive
O=c1c2ccccc2cnn1Cc1n[nH]c(=S)n1-c1ccccc1F	inactive
O=C(/C=C/c1ccccc1)c1ccccc1O	inactive
Cc1nc(-c2ccc(NC(=O)c3cccs3)cc2)cs1	inactive

Compound	outcome
CCN(CC)c1ccc2oc(=O)c(C)nc2c1	inactive
S=c1[nH]ccn1-c1ccc(Cl)cc1	inactive
N=c1oc2ccccc2cc1C(=O)N/N=C/c1ccccc1	inactive
COc1cccc(C(=O)Nc2ccc(N3CCCC3)cc2)c1	inactive
COc1ccc(C(=O)Nc2ccccc2C(=O)N/N=C/c2ccccc2OC)cc1	inactive
O=C(O)/C=C/C(=O)NNc1ccc([N+](=O)[O-])cc1	inactive
Clc1ccc2nc(CSc3ccccc3)cn2c1	inactive
C/C(=N\NC(=O)OC(C)(C)C)c1ccc[nH]1	inactive
Cn1c(-c2sc3cc(C(F)(F)F)cnc3c2-c2ccccc2)n[nH]c1=S	inactive
COc1ccc(-c2cn3ccc(C)cc3n2)cc1	inactive
Cc1cnc(NC(=O)c2ccccn2)s1	inactive
S=c1[nH]nc(-c2cc(-c3ccsc3)n[nH]2)n1-c1ccccc1	inactive
COc1ccc(C2=Nc3cc(C)ccc3OC2)cc1	inactive
NC(=O)Cc1ccc2sc(-c3ccccc3)nc2c1	inactive
CCc1ccc2nc3sc(C(=O)Nc4nnc(CC)s4)c(N)c3cc2c1	inactive
COc1cccc(C(=O)Nc2ccc(NC(=O)c3ccco3)cn2)c1	inactive
Cc1csc(NC(=O)Nc2ccccc2[N+](=O)[O-])n1	inactive
O=[N+]([O-])c1ccc2nc(-c3ccccn3)[nH]c2c1	inactive
CCOc1cnc(C(=O)NNC(=O)c2ccccc2Br)o1	inactive
c1ccc(CN=C2Nc3ccccc3CS2)nc1	inactive
C=CCn1c(-c2ccccc2OCC)n[nH]c1=S	inactive
COc1ccc(C(=O)Nc2ccccc2C(=O)N/N=C/c2ccc(O)c(OC)c2)cc1	inactive
CCOc1ccc(C(=O)Nc2cccc(SC)c2)cc1	inactive
O=C(Nc1ccc2c(c1)OCCO2)c1cnccn1	inactive

Compound	outcome
C=CCNC(=S)N1CCN(CCN=Cc2c(C)[nH]n(-c3ccc([N+](=O)[O-])cc3)c2=O)CC1	inactive
Cc1ccc(-n2[nH]c(C)c(/C=N/N3C(=O)c4cccc5cccc(c45)C3=O)c2=O)cc1	inactive
Cc1ccc(C)c2c1cc(C)c1nnc(SCC(=O)Nc3cccc(C(=O)O)c3)n12	inactive
Cc1ccc(NCc2n[nH]c(=S)n2-c2ccccc2)cc1Cl	inactive
COc1cccc(/C=N\NC(=O)C2=NNC(=O)C2C)c1O (stereo not given)	inactive
S=c1[nH]nc(-c2cccs2)n1/N=C/c1cccs1	inactive
CSC1=N/C(=C\C=C\c2cccs2)C(=O)S1	inactive
O=C(Nc1ccccc1)c1ccc2c(c1)OCO2	inactive
CCc1cc(-c2n[nH]c(=S)n2CC(C)C)cs1	inactive
Cc1[nH]n(-c2ccc([N+](=O)[O-])cc2)c(=O)c1C=NCCN1CCN(C(=O)c2ccccc2F)CC1	inactive
Cc1cc(C(=O)N/N=C/c2ccc(N3CCOCC3)cc2)c(C)o1	inactive
O=C(Nc1nc2ccccc2s1)c1ccc2c(c1)OCO2	inactive
O=C(Nc1ccccc1)Nc1ccccc1C(=O)NCc1ccco1	inactive
Cn1cccc1C(=O)Nc1nccs1	inactive
O=c1c2ccccc2ncn1/N=C/c1ccccc1	inactive
C=CCn1c(C)cc(C2=NNC(=NCC)SC2)c1C	inactive
c1c2c(cc3sc(N4CCCCC4)nc13)OCCO2	inactive
O=C1/C(=C/c2cccs2)CCc2ccccc21	inactive
Clc1ccc(-c2cc(-c3ccccn3)on2)c(Cl)c1	inactive
O=C1CSC(=S)N1/N=C/c1ccc(O)c([N+](=O)[O-])c1	inactive
COc1ccc(OC)c(-n2c(-c3ccn[nH]3)n[nH]c2=S)c1	inactive
CCn1c(CSCc2c(Cl)cccc2Cl)n[nH]c1=S	inactive
O=C(/C=C/c1ccc2c(c1)OCCO2)c1ccc(O)cc1	inactive
Cc1ccc(F)c(NC(=O)CCc2ccccc2)c1	inactive

Compound	outcome
COc1ccc(C(=O)/C=C/Nc2ccccn2)cc1	inactive
Cn1cc([N+](=O)[O-])c(C(=O)Nc2ccc3c(c2)OCCO3)n1	inactive
c1ccc2[nH]c(-c3nc4ccccc4[nH]3)nc2c1	inactive
CC(=O)Oc1ccccc1C(=O)Nc1ncc([N+](=O)[O-])s1	inactive
O=C(c1ccc(F)cc1)n1c(=S)nc2ccccn21	inactive
C/C(=N\NC(=O)CC(C)C)c1c(C(F)(F)F)[nH]n(-c2nc3ccccc3s2)c1=O	inactive
c1ccc(-c2noc(-c3cccs3)n2)nc1	inactive
Cc1ccc(-c2nc3ccccc3[nH]2)cc1N	inactive
CCCCC(CC(C)O)c1n[nH]c(=S)n1-c1ccccc1 (stereo not given)	inactive
COc1ccc(C(=O)Nc2ccc(F)cc2F)cc1	inactive
Nc1ncc(-c2cc3ccccc3oc2=O)s1	inactive
CN(C)CCCSc1ccccc1NC(=O)/C=C/c1ccccc1	inactive
COc1ccccc1-n1c(-c2cc(-c3ccco3)[nH]n2)n[nH]c1=S	inactive
COCn1c(COc2ccccc2)nc2ccccc21	inactive
N/C(=N\OC(=O)CCC1CCCCC1)c1ccccn1	inactive
CCCc1cc(-c2n[nH]c(=S)n2Cc2ccccc2)cs1	inactive
O=C(OC1CCOC1=O)c1ccc(-c2nc3ccccc3s2)s1 (stereo not given)	inactive
COc1cccc(C(=O)c2cc3ccc(O)cc3oc2=O)c1	inactive
COc1cccc(-c2nc3cc(C)ccc3o2)c1	inactive
C=CCn1c(-c2ccc3[nH]c(C)c(C)c3c2)n[nH]c1=S	inactive
